From PubChem BioAssay
“And” between values parts separate entries of the source, which are not always exact repeats. Identical values can stand only once. A number with no mark means an inactive call. The source made the active and inactive calls.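 The calls were made as follows, unless noted: active = mean z-score across replicates of 1.96 or higher in either the MELAS or the Rieske mutant cell line; inactive = the rest.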

Experiment: phospholipid biosynthesis inhibitors in animal cells, primary screen, cell-based, LOPAC library, screen 4 (AID 1347384; call rule not given here)
Conditions: phospholipid biosynthesis inhibition screen, at 10 µM

| SMILES | outcome |
| --- | --- |
| CC(C)(C)c1ccc(C(O)CCCN2CCC(C(O)(c3ccccc3)c3ccccc3)CC2)cc1 (stereo not drawn) | inactive |
| O=C(O)COCCN1CCN(C(c2ccccc2)c2ccc(Cl)cc2)CC1 (stereo not drawn) | inactive |
| CC(C)c1c(C(=O)Nc2ccccc2)c(-c2ccccc2)c(-c2ccc(F)cc2)n1CC[C@@H](O)C[C@@H](O)CC(=O)O | inactive |
| Cc1ccc(/C(=C\CN2CCCC2)c2ccccn2)cc1 | inactive |
| CC(C)(C(=O)O)c1ccc(C(O)CCCN2CCC(C(O)(c3ccccc3)c3ccccc3)CC2)cc1 (stereo not drawn) | inactive |

Experiment: survival rescue of mitochondrial mutant cells in low glucose, primary screen, MELAS cybrids, Rieske KO mouse fibroblasts, CellTiter-Glo (AID 1508586);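 also: z relative to plate mean and SD of compound and empty wells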
Conditions: MELAS cybrid survival, CellTiter-Glo 48 h, hits give high values

| SMILES | z-score |
| --- | --- |
| CC(C)(C)c1ccc(C(O)CCCN2CCC(C(O)(c3ccccc3)c3ccccc3)CC2)cc1 (stereo not drawn) | -0.29 and -0.00284 |
| O=C(NCC1CCCCN1)c1cc(OCC(F)(F)F)ccc1OCC(F)(F)F (stereo not drawn) | -0.524 and 0.18 |
| O=C(O)COCCN1CCN(C(c2ccccc2)c2ccc(Cl)cc2)CC1 (stereo not drawn) | -0.429 and 0.214 |
| CC(C)c1c(C(=O)Nc2ccccc2)c(-c2ccccc2)c(-c2ccc(F)cc2)n1CC[C@@H](O)C[C@@H](O)CC(=O)O | -2.11 |
| Cc1ccc(/C(=C\CN2CCCC2)c2ccccn2)cc1 | 0.293 and -0.295 |
| CC(C)(C)CC(C)(C)c1ccc(OCCOCC[N+](C)(C)Cc2ccccc2)cc1 | -0.38 and -2.14 |
| Clc1ccccc1CN1CCc2sccc2C1 | 0.708 and -0.623 |
| C[N+]1(C)CCC(OC(=O)C(O)(c2ccccc2)C2CCCC2)C1 (stereo not drawn) | 0.599 |
